According to PubChem BioAssay (NCATS):
Records with an inconclusive call do not appear. The source made the active and inactive calls. Unless noted, calls follow the shape of the dose curve; as a rule, active = well fitted curve in the direction sought with a large enough effect; inconclusive = small, poorly fitted or top-dose-only effect, or another doubt; inactive = no such curve, though single readings can be large; an effect the other way counts as inactive or inconclusive.

Key:
[1] = P-glycoprotein substrates identified in KB-8-5-11 adenocarcinoma cell line, qHTS therapeutic library screen (AID 1346987); also: nearly all actives have a fitted effect of over 65% in size; also: potency is read from the fitted curve at half-maximal effect
Procedure, shortened: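 Compounds are pinned in dose-response onto KB-8-5-11 cells (500 cells/well, colchicine-free medium) and left 72 h at 37 degree C. CellTiter-Glo luminescence then yields AC50 values.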

[2] = system: CRL-7250; assay: qHTS assay to identify novel small-molecules to repurpose for Merkel cell carcinoma treatment (AID 1296009); details: MCC and control cell lines, CellTiter-Glo viability, 72 h; series mostly up to 92 µM; also: nearly all actives have a fitted effect of over 60% in size
Procedure, shortened: (§1)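 Viability readout: ATP luminescence (CellTiter-Glo) after 72 hr drug exposure at 37 degree celsius. Dose-response format was 8 points for NPC and 11 points for MIPE; data normalized to in-plate controls.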

[3] = system: HeLa; assay: Primary qHTS to identify gynecologic anti-cancer compounds using libraries of approved drugs and bioactive compounds (AID 1345084); details: Gynecologic cancer cell panel viability, ATPlite luminescence, 48 h; series mostly up to 57.5 µM; also: nearly all actives have a fitted effect of over 55% in size; also: potency is read from the fitted curve at half-maximal effect; as to activity change, negative = cytotoxicity: % is scaled to controls: 0 for no effect and ±100 for the full control effect
Procedure, shortened: (§2)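 In this quantitative HTS, cell killing is estimated from loss of ATP-dependent luciferase light. Cells see five compound concentrations over a 48 h exposure.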

[4] = system: JEG-3; assay: as above; details: Gynecologic cancer cell panel viability, ATPlite luminescence, 48 h; series mostly up to 57.5 µM
Procedure, shortened: as §2

[5] = system: SKOV3; assay: as above; details: Gynecologic cancer cell panel viability, ATPlite luminescence, 48 h; series mostly up to 57.5 µM
Procedure, shortened: as §2

[6] = P-glycoprotein substrates identified in KB-3-1 adenocarcinoma cell line, qHTS therapeutic library screen (AID 1346986); also: nearly all actives have a fitted effect of over 60% in size
Procedure, shortened: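 72 h cell-killing screen, 500 cells/well, CellTiter-Glo luminescence. Paired lines KB-3-1/KB-8-5-11; P-gp dependence checked by tariquidar co-treatment and HEK-293 MDR-19 versus empty-vector cells.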

[7] = system: Zika virus NS2B-NS3 protease (linked construct); assay: Primary screen NINDS Rhodamine qHTS for Zika virus inhibitors (AID 1347160); also: nearly all actives have a fitted effect of over 55% in size; as to activity change, negative = inhibition: % is scaled to controls: 0 for no effect and ±100 for the full control effect
Procedure, shortened: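 Aprotinin served as in-plate control. Conditions: 25 nM linked NS2B-NS3, pH 8.0 Tris buffer, titrated compounds, 15 min preincubation and 15 min reaction with 1.5 microM Rhod110 substrate at room temperature.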

[8] = molecular target: Calcium and integrin-binding protein 1 (Homo sapiens) (UniProt Q99828); assay: Primary qHTS for Identification of Calcium Integrin Binding Protein 1 (CIB1) Competitor (AID 1508620);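 also: GST tagged CIB1 binding a fluorescein labelled alphaIIb integrin peptide tracer; top concentration of the series differs between compounds; % is scaled to controls: 0 for no effect and ±100 for the full control effect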
Chain of Calcium and integrin-binding protein 1 (Homo sapiens) (Q99828 whole entry, looked up): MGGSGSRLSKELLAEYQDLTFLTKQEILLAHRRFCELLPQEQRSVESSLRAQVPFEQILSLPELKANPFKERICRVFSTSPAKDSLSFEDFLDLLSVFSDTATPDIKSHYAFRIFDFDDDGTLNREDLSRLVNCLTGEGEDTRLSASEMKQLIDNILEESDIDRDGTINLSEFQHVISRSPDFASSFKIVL
Procedure, shortened: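 Fluorescence polarization competition: CIB1-GST (1 uM final) preincubated with compound 15 min at room temperature, then FITC-labeled alphaIIb peptide (100 nM final) added for another 15 min. Polarization read at Ex 480/Em 540.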

[9] = Primary redox qHTS assay for identification of artifact compounds. (AID 1845223);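 also: 0% = DMSO and 100% = reference compound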
Procedure, shortened: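 Redox-cycling detection via DTT (250 uM final) oxidation coupled to Amplex Red (25 uM)/HRP (250 mU/mL) in HBSS. 15 min preincubation plus 30 min after DTT, room temperature. Ex/Em 525/598 nm; 4-parameter Hill fit against DMSO and 10 uM DA3003.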

[10] = system: CAOV3; assay: Primary qHTS to identify gynecologic anti-cancer compounds using libraries of approved drugs and bioactive compounds (AID 1345084); details: Gynecologic cancer cell panel viability, ATPlite luminescence, 48 h; series mostly up to 57.5 µM; also: nearly all actives have a fitted effect of over 55% in size; also: potency is read from the fitted curve at half-maximal effect; as to activity change, negative = cytotoxicity: % is scaled to controls: 0 for no effect and ±100 for the full control effect
Procedure, shortened: as §2

[11] = system: Zika virus NS2B-NS3 protease (unlinked complex); assay: Primary screen GU Rhodamine qHTS for Zika virus inhibitors: Unlinked NS2B-NS3 protease assay (AID 1347159); also: % is scaled to controls: 0 for no effect and ±100 for the full control effect; nearly all actives have a fitted effect of over 60% in size
Procedure, shortened: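 Buffer 10 mM Tris-HCl pH 8.0, 0.01% Tween 20. Unlinked protease 25 nM; compound preincubation 15 min, RT, protected from light. Substrate Rhod110, 1.5 microM; ~15% conversion in 15 min.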

[12] = system: HACAT; assay: qHTS assay to identify novel small-molecules to repurpose for Merkel cell carcinoma treatment (AID 1296009); details: MCC and control cell lines, CellTiter-Glo viability, 72 h; at 44.8 µM (top of the series) unless noted; also: nearly all actives have a fitted effect of over 60% in size
Procedure, shortened: as §1

[13] = molecular target: Cytochrome P450 2C9 (Homo sapiens) (UniProt P11712); assay: Cytochrome P450 family 2 subfamily C member 9 (CYP2C9) small molecule antagonists: luciferase biochemical (cell-free) qHTS assay (AID 1645842; active = well fitted curve in the direction sought with a large enough effect in the repeat runs; an effect the other way counts as inactive or inconclusive; also: potency is read from the fitted curve at half-maximal effect; nearly all actives have a fitted effect of over 55% in size)
Chain of Cytochrome P450 2C9 (Homo sapiens) (P11712 whole entry, looked up): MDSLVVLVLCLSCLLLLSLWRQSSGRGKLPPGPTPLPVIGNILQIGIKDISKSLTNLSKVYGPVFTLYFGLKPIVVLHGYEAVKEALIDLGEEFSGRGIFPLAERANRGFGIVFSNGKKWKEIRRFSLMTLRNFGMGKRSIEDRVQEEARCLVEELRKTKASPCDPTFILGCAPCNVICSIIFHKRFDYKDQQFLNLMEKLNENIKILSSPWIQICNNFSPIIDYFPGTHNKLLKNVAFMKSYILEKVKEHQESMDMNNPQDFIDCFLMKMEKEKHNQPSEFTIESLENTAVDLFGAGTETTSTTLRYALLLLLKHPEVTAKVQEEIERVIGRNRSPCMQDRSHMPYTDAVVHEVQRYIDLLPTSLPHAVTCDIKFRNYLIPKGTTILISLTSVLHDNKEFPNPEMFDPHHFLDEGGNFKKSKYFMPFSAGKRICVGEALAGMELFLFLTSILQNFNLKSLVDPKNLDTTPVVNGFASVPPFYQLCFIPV
Procedure, shortened: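 P450-Glo CYP2C9 system: proluciferin substrate with enzyme in mix containing 0.4% BSA, 10 min at room temperature, then NADPH regeneration solution added and incubated 1 h at 37C. Detection reagent stopped reaction; luminescence read after 20 min as RLU.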

[14] = molecular target: Catechol O-methyltransferase (Homo sapiens) (UniProt P21964); assay: Confirmatory Screen for Target Class Profiling of Small Molecule Inhibitors of Methyltransferases (AID 1745852); details: MTase-Glo luminescence, SAH detection, recombinant enzyme; measured here: COMT max response; stronger effect = lower value
Chain of Catechol O-methyltransferase (Homo sapiens) (P21964 whole entry, looked up): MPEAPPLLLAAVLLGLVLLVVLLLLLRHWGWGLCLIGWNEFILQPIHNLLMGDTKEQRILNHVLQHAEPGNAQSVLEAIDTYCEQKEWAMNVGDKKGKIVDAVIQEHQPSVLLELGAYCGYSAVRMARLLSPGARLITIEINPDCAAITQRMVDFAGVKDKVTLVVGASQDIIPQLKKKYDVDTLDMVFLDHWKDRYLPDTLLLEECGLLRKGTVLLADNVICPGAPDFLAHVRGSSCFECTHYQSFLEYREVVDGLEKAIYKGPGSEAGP

[15] = molecular target: Guanidinoacetate N-methyltransferase (Homo sapiens) (UniProt Q14353); assay: as above; details: activity change, negative = inhibition: at 57.3 µM (top of the series) unless noted
[16] = molecular target: Nicotinamide N-methyltransferase (Homo sapiens) (UniProt P40261); assay: as above; details: MTase-Glo luminescence, SAH detection, recombinant enzyme; measured here: NNMT max response; stronger effect = lower value
Chain of Nicotinamide N-methyltransferase (Homo sapiens) (P40261 whole entry, looked up): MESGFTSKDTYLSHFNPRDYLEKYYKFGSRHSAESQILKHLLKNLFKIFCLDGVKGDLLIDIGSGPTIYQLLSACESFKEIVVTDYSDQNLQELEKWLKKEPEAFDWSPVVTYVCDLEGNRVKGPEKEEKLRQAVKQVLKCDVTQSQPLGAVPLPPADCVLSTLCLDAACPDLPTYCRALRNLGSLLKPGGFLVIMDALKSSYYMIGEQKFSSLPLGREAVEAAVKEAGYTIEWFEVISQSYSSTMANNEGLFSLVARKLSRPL

C/C=C(/C)C1C=CC2CC(C)CC(C)C2C1/C(O)=C1\C(=O)NC(CC(C)(O)C(=O)O)C1=O (configuration not stated)
inactive: Potency [1] | Potency [2] | Potency [3] | Potency [4] | Potency [5]

C[C@]12CC[C@H]3[C@@H](CCC4=C/C(=N/OCC(=O)O)CC[C@@]43C)[C@@H]1CC[C@@H]2O
inactive: Potency [6] | Potency [7] | Potency [8] | Potency [9] | Potency [10] | Potency [3] | Potency [4] | Potency [5]

COC(=O)CC1CC2(C(=O)c3c(O)cccc3C2(O)C(=O)OC)C(C)O1 (configuration not stated)
inactive: Potency [11] | Potency [7] | Potency [8] | Potency [9] | outcome [12] | Potency [10] | Potency [4] | Potency [5]

Cc1cccc(NC(=O)N[C@H]2CN(C)c3ccccc3C(c3ccccc3)=N2)c1
inactive: Potency [11] | Potency [7] | Potency [9] | outcome [12] | Potency [10] | Potency [3] | Potency [4] | Potency [5]

C1=C(c2cnc[nH]2)c2ccsc2CC1
active: Potency [13] 3.38 µM
inactive: Potency [1] | Potency [11] | Potency [7] | Potency [8] | Potency [9] | outcome [12] | Potency [10] | Potency [4]

C[C@@H]1CCC/C=C/[C@H]2C[C@@H](O)C[C@@H]2[C@@H](O)/C=C/C(=O)O1
active: Potency [1] 164 nM | Potency [10] 316 nM | Potency [3] 501 nM | Potency [4] 1 µM | Potency [5] 355 nM
inactive: Potency [11] | Potency [7] | Potency [8]

COc1cc(O)c2c(c1)/C=C/C[C@@H](O)[C@@H](O)C(=O)CCC[C@H](C)OC2=O
inactive: Potency [1] | Potency [11] | Potency [7] | Potency [8] | Potency [9] | Potency [10] | Potency [4] | Potency [5]

CNC(=O)c1cc(C#N)cc(C)c1NC(=O)c1cc(Br)nn1-c1ncccc1Cl
inactive: Potency [7] | Potency [8] | Potency [10] | Potency [3] | Potency [4] | Potency [5]

C#CCO[C@H]1CN2CCC1CC2
inactive: Potency [1] | Potency [7] | Potency [8] | Potency [9] | Potency [10] | Potency [3] | Potency [4] | Potency [5]

CO[C@H]1C[C@H](O[C@H]2CC[C@@]3(C)C(=CCC4C3CC[C@]3(C)[C@@H](C5=CC(=O)OC5)CC[C@]43O)C2)O[C@@H](C)[C@@H]1O[C@@H]1O[C@H](CO[C@@H]2O[C@H](CO)[C@@H](O)[C@H](O)[C@H]2O)[C@@H](O)[C@H](O)[C@H]1O (some centres not stated)
inactive: activity change, negative = cytotoxicity [1] 3.8% [at 9.29 µM] | Potency [11] | Potency [7] | Potency [8] | redox activity (% of DA3003) [9] 8.54% [at 11.5 µM] | activity change, negative = cytotoxicity [10] 17.9% [at 11.6 µM] | activity change, negative = cytotoxicity [3] 1.26% [at 11.6 µM] | activity change, negative = cytotoxicity [4] 16.2% [at 11.6 µM]

CCC(C)/C=C(C)/C=C/C1=CC2=C(Cl)C(=O)C(C)(OC(C)=O)C(=O)C2=CO1 (configuration not stated)
inactive: Potency [1] | Potency [8] | Potency [10] | Potency [3] | Potency [4] | Potency [5]

CC[C@H](C)[C@H](NC(=O)[C@H]1CCCCN1C)C(=O)N(COC(=O)CC(C)C)[C@H](C[C@@H](OC(C)=O)c1nc(C(=O)N[C@@H](Cc2ccc(O)cc2)C[C@H](C)C(=O)O)cs1)C(C)C
inactive: activity change, negative = inhibition [11] 9.2% [at 2.28 µM] | outcome [7] inactive [at 1.3 µM] | activity change, negative = inhibition [8] 1.44% [at 2.24 µM] | redox activity (% of DA3003) [9] -0.209% [at 1.02 µM] | activity change, negative = cytotoxicity [10] -2.04% [at 1.28 µM]
active: Potency [1] 1.9 nM

COC1CC(O[C@H]2CC[C@]3(C)C4CC[C@]5(C)[C@@H](C6=CC(=O)OC6)[C@@H](OC(C)=O)C[C@]5(O)C4CC[C@@H]3C2)OC(C)C1O[C@@H]1O[C@H](CO)[C@@H](O)[C@H](O)[C@H]1O (some centres not stated)
inactive: Potency [8]
active: Potency [1] 544 nM | Potency [10] 1120 nM | Potency [5] 891 nM

CN1C(=O)CN=C(c2ccccc2Cl)c2cc(Cl)ccc21
active: Potency [13] 21.3 µM
inactive: Potency [1] | Potency [7] | Potency [8] | Potency [9] | Potency [10] | Potency [3] | Potency [4] | Potency [5]

CC(=O)OC[C@]12C[C@H](OC(=O)CC(C)C)C(C)=C[C@H]1O[C@@H]1[C@H](O)[C@@H](O)[C@@]2(C)[C@]12CO2
inactive: Potency [11] | Potency [7] | Potency [8]
active: Potency [1] 112 nM | Potency [3] 158 nM | Potency [4] 1.58 µM

CC(=O)O[C@@H]1[C@@H](O)[C@H]2O[C@@H]3C=C(C)[C@@H](O)C[C@]3(CO)[C@]1(C)[C@]21CO1
inactive: Potency [11] | Potency [7] | Potency [8]
active: Potency [3] 2510 nM | Potency [5] 1260 nM

C[C@H]1O[C@@H](O[C@H]2CC[C@]3(CO)C4CC[C@]5(C)[C@@H](C6=CC(=O)OC6)CC[C@]5(O)[C@@H]4CC[C@H]3C2)[C@H](O)[C@H](O)[C@@H]1O[C@@H]1O[C@H](CO)[C@@H](O)[C@H](O)[C@H]1O (some centres not stated)
inactive: Potency [8] | Potency [9]
-0.722% [at 19.1 µM]: activity change, negative = inhibition [15]
active: Potency [1] 862 nM | Potency [3] 3160 nM | Potency [5] 2820 nM
-90%: activity [14]
-7.07%: activity [16]

CC[C@@H]1C[C@H]2CC[C@H](O2)[C@H](C)C(=O)O[C@@H](C)C[C@@H]2CC[C@@H](O2)[C@@H](C)C(=O)O[C@H](CC)C[C@H]2CC[C@H](O2)[C@H](C)C(=O)O[C@@H](C)C[C@@H]2CC[C@@H](O2)[C@@H](C)C(=O)O1
inactive: Potency [7] | Potency [8] | Potency [4]
active: Potency [10] 398 nM | Potency [3] 794 nM

C[C@H]1O[C@@H](O[C@H]2CC[C@]3(C=O)C4CC[C@]5(C)[C@@H](C6=CC(=O)OC6)CC[C@]5(O)[C@@H]4CC[C@]3(O)C2)C[C@@H](O)[C@@H]1O (some centres not stated)
inactive: Potency [11] | Potency [7] | Potency [8] | Potency [9]
active: Potency [1] 50.2 nM | Potency [10] 112 nM | Potency [3] 126 nM | Potency [5] 112 nM

CC1=C[C@H]2O[C@@H]3C[C@H]4OC(=O)/C=C/C=C/C(=O)OCC/C(C)=C/C(=O)OC[C@@]2(CC1)[C@]4(C)[C@]31CO1
active: Potency [3] 89.1 nM | Potency [4] 0.126 µM | Potency [5] 70.8 nM
inactive: Potency [11] | Potency [7] | Potency [8] | Potency [9]

COC(=O)C1=COC(C)C2CN3CCC4(C(=O)Nc5ccccc54)C3CC12 (configuration not stated)
inactive: Potency [1] | Potency [11] | Potency [7] | Potency [9] | Potency [10] | Potency [4] | Potency [5]
